# Source: PubChem BioAssay
# Where “and” joins values, the source holds several entries; their conditions need not be identical. Equal values may be shown once. Calls of active or inactive are those of the source. Rule as the data show it, unless noted: active = inhibition above about 80%; inactive = the rest.
# Legend:
# [1] = growth inhibition, single agent or in combination, cell-based, chromothripsis tumors, cisplatin or BGB combos (AID 1671449); settings: LFS_MB_P medulloblastoma cells;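 also: cells exposed for 96 hours; 0% = vehicle DMSO and 100% = killing by high DMSO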
# [2] = growth inhibition, single agent and combos, cell-based, chromothripsis tumors, cisplatin or BGB combos (AID 1671450); settings: HDN33 neuroblastoma cells, stronger effect = higher value;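 also: cells exposed to compound for four days; 0% = vehicle DMSO and 100% = cell killing by high DMSO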
# [3] = growth inhibition, single agents and combos, ICB984, cell-based, cisplatin or BGB combos, synergistic combos for chromothripsis tumors (AID 1671451; call rule not given here;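 also: cells exposed for 96 hours before readout; 0% = vehicle DMSO and 100% = killing by high DMSO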); settings: ICB984 medulloblastoma cells, drug combinations, stronger effect = higher value
# [4] = growth inhibition, single agents and combos, LFS_MB_1R, cell-based, cisplatin or BGB combos, synergistic combos for chromothripsis tumors (AID 1671452); settings: LFS_MB_1R medulloblastoma cells, stronger effect = higher value;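 also: cells exposed for 96 hours before readout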
# [5] = growth inhibition, single agents and combos, HTB85, cell-based, BGB or cisplatin IC20 combos, synergistic combos for chromothripsis tumors (AID 1671453); settings: HTB85 osteosarcoma cells, drug combinations, stronger effect = higher value;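 also: cells exposed for 96 hours before readout; 0% = vehicle DMSO and 100% = high DMSO killing control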
# [6] = growth inhibition, single agents and combos, CRL2098, cell-based, BGB or cisplatin IC20 combos, synergistic combos for chromothripsis tumors (AID 1671454); settings: CRL2098 osteosarcoma cells, drug combinations, stronger effect = higher value;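 also: cells exposed for 96 h before readout; 0% = vehicle DMSO and 100% = killing by high DMSO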
# [7] = growth inhibition, single agents and combos, HD-MB03, cell-based, BGB or cisplatin IC20 combos, synergistic combos for chromothripsis tumors (AID 1671455; in the data active = inhibition above about 83%;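 also: 0% = vehicle DMSO and 100% = high DMSO as cytotoxic control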); settings: HD-MB03 medulloblastoma cells, stronger effect = higher value
# [8] = growth inhibition, single agents and combos, UWB1.289, cell-based, BGB or cisplatin combos, synergistic combos for chromothripsis tumors (AID 1671456); settings: UWB1.289 ovarian carcinoma cells, stronger effect = higher value;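 also: cells exposed to compound for four days; 0% = vehicle DMSO and 100% = killing by high DMSO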
# [9] = growth inhibition, single agents and combos, LFS_MB_2R, cell-based, cisplatin combos, synergistic combos for chromothripsis tumors (AID 1671457); settings: LFS_MB_2R medulloblastoma cells, stronger effect = higher value;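 also: cells exposed to compound for four days before readout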
# [10] = growth inhibition, MDA-MB-436, cell-based, BGB or cisplatin combos, synergistic combos for chromothripsis tumors (AID 1671458; call rule not given here;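 also: cells exposed for 96 hours; 0% = vehicle DMSO and 100% = killing by high DMSO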); settings: MDA-MB-436 breast carcinoma growth inhibition, drug combinations, stronger effect = higher value
# [11] = UWB1.289_BRCA1 ovarian cancer growth, cell-based, BGB or cisplatin combinations (AID 1671459); settings: UWB1.289 BRCA1 ovarian carcinoma, drug combinations, stronger effect = higher value
# [12] = drug combination toxicity in non-malignant astrocytes – cell-based, BGB or cisplatin IC20 combos, cytotoxicity control for chromothriptic childhood tumor combination screen (AID 1671460); settings: Human astrocytes, viability inhibition, drug combinations, at 0.5 µM, stronger effect = higher value;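 also: cells exposed to compounds for 96 hours before viability readout; 0% = vehicle and 100% = killing control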
# [13] = BT084 cell growth, single and combined drugs, ICGC_MB145, cisplatin and BGB IC40 combos (AID 1671461); settings: BT084 medulloblastoma cells, drug combinations, stronger effect = higher value;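 also: cells exposed to drugs for 96 hours; 0% = vehicle DMSO and 100% = high DMSO full killing control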
# [14] = RCMB18 cell growth, single agent and combined, cisplatin and BGB IC40 combos (AID 1671462); settings: RCMB18 medulloblastoma cells, stronger effect = higher value;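 also: cells exposed to compound for four days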
# [15] = CRL1545 cell growth, single agent and combined, cisplatin and BGB IC20 combos (AID 1671464); settings: CRL1545 osteosarcoma cells, stronger effect = higher value;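 also: cells exposed to compound for 96 hours before readout; 0% = vehicle DMSO and 100% = high DMSO killing control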
# [16] = at 0.5 µM, stronger effect = higher value
# [17] = measured here: combination with BGB IC20, at 0.005 µM
# [18] = measured here: combination with BGB IC40, at 0.005 µM
# [19] = measured here: combination with BGB IC40, at 0.05 µM
# [20] = measured here: combination with cisplatin, at 0.5 µM, stronger effect = higher value
# [21] = measured here: combination with cisplatin, at 5 µM, stronger effect = higher value
# [22] = measured here: with BGB IC20 combination, at 0.5 µM
# [23] = measured here: with cisplatin IC20 combination, at 0.5 µM
# [24] = measured here: 5 uM single agent, at 5 µM
# [25] = measured here: combination with cisplatin, at 0.5 µM
# [26] = measured here: combination with cisplatin, at 5 µM
# [27] = measured here: with BGB IC20, at 0.5 µM
# [28] = measured here: with BGB IC20, at 5 µM
# [29] = measured here: with cisplatin IC20, at 0.5 µM
# [30] = measured here: with cisplatin IC20, at 5 µM
# [31] = measured here: combination with BGB at IC20, at 0.5 µM
# [32] = measured here: combination with cisplatin at IC20, at 0.5 µM
# [33] = measured here: combo with BGB at IC20, at 0.5 µM
# [34] = measured here: combo with cisplatin at IC20, at 0.5 µM
# [35] = measured here: inhibition with BGB combination, at 0.05 µM
# [36] = measured here: inhibition with cisplatin combination, at 0.05 µM
# [37] = measured here: BGB combination, at 0.5 µM
# [38] = measured here: BGB combination, at 5 µM
# [39] = measured here: cisplatin combination, at 0.5 µM
# [40] = measured here: cisplatin combination, at 5 µM
# [41] = BGB combination, concentration series, at 5 µM
# [42] = cisplatin combination, concentration series, at 5 µM
# [43] = measured here: combo with BGB IC20
# [44] = measured here: combo with cisplatin IC20
# [45] = cisplatin combination, at 0.5 µM
# [46] = measured here: BGB IC40 combination 0.05 uM, at 0.05 µM
smiles,measurement,setting,value
CON=C1CN(c2nc3c(cc2F)c(=O)c(C(=O)O)cn3C2CC2)CC1CN (stereo not drawn),inhibition,[1]; [16],-25.3% (inactive)
same,inhibition,[1]; [17],-14.3%
same,inhibition,[1]; [18],-29%
same,inhibition,[1]; [19],-34.5%
same,inhibition,[1]; [20],-40.3%
same,inhibition,[1]; [21],-32.3%
same,inhibition,"[2]; BGB combo, at 5 µM",-16.7%
same,inhibition,[2]; at 0.5 µM,7.67% (inactive)
same,inhibition,"[2]; cisplatin combo, at 5 µM",-7.53%
same,inhibition,[2]; [22],8.62%
same,inhibition,[2]; [23],24.5%
same,inhibition,"[2]; single agent, at 5 µM",-10.6%
same,inhibition,"[3]; BGB IC20 combo, at 0.005 µM",-9.19%
same,inhibition,"[3]; BGB IC40 combo, at 0.005 µM",-11.5%
same,inhibition,"[3]; BGB IC40 combo, at 0.05 µM",-24.2%
same,inhibition,[3]; at 0.5 µM,-23.7% (inactive)
same,inhibition,"[3]; cisplatin combo, at 0.05 µM",-30.6%
same,inhibition,"[3]; cisplatin combo, at 0.5 µM",-28.8%
same,inhibition,"[3]; cisplatin combo, at 5 µM",-12.6%
same,inhibition,[3]; [24],-12.7%
same,inhibition,[4]; at 0.5 µM,-19.1% (inactive)
same,inhibition,[4]; [19],-15.4%
same,inhibition,[4]; [25],-33.2%
same,inhibition,[4]; [26],-30.4%
same,inhibition,[5]; at 0.5 µM,5.68% (inactive)
same,inhibition,[5]; [27],30.9%
same,inhibition,[5]; [28],13.1%
same,inhibition,[5]; [29],-15.5%
same,inhibition,[5]; [30],2.1%
same,inhibition,"[5]; single agent, at 5 µM",3.62%
same,inhibition,[6]; at 0.5 µM,-6.34% (inactive)
same,inhibition,[6]; [31],-22.3%
same,inhibition,[6]; [32],10.2%
same,inhibition,[7]; at 0.5 µM,-12.3% (inactive)
same,inhibition,[7]; [33],-16.7%
same,inhibition,[7]; [34],-12.2%
same,inhibition,[8]; at 0.5 µM,-4.81% (inactive)
same,inhibition,[8]; [35],-8.23%
same,inhibition,[8]; [36],-6.42%
same,inhibition,[9]; at 0.5 µM,-15.8% (inactive)
same,inhibition,[9]; [25],-15.1%
same,inhibition,[9]; [26],-25.5%
same,inhibition,[10]; at 0.5 µM,-11.3% (inactive)
same,inhibition,[10]; [37],-3.57%
same,inhibition,[10]; [38],-21.3%
same,inhibition,[10]; [39],-27.7%
same,inhibition,[10]; [40],-9.24%
same,inhibition,[11]; [41],-28.4%
same,inhibition,[11]; at 0.5 µM,-4.07% (inactive)
same,inhibition,[11]; [42],-3.27%
same,inhibition,[12],0.97% (inactive)
same,inhibition,[12]; [43],7.71%
same,inhibition,[12]; [44],2.88%
same,inhibition,[13]; at 0.5 µM,-10.5% (inactive)
same,inhibition,[13]; [45],-2.65%
same,inhibition,"[13]; cisplatin combination, at 5 µM",-140%
same,inhibition,[13]; [46],-26.9%
same,inhibition,"[13]; single agent, at 5 µM",-46.4%
same,inhibition,[14]; at 0.5 µM,-9.98% (inactive)
same,inhibition,"[14]; cisplatin combo, at 5 µM",24.4%
same,inhibition,"[14]; measured here: BGB IC40 combination, at 0.05 µM",-6.9%
same,inhibition,[14]; [25],6.35%
same,inhibition,"[14]; single agent, at 5 µM",-19.4%
same,inhibition,[15]; at 0.5 µM,-0.16% (inactive)
same,inhibition,[15]; [22],-14.3%
same,inhibition,[15]; [23],5.39%
same,inhibition,"[15]; single agent, at 0.05 µM",4.29%
same,inhibition,"[15]; single agent, at 5 µM",16.8%
CCCCCCCCCC(=O)N[C@@H](Cc1c[nH]c2ccccc12)C(=O)N[C@@H](CC(N)=O)C(=O)N[C@@H](CC(=O)O)C(=O)NC1C(=O)NCC(=O)N[C@@H](CCCN)C(=O)N[C@@H](CC(=O)O)C(=O)N[C@H](C)C(=O)N[C@@H](CC(=O)O)C(=O)NCC(=O)N[C@H](CO)C(=O)N[C@@H](C(C)CC(=O)O)C(=O)N[C@@H](CC(=O)c2ccccc2N)C(=O)OC1C (stereo partly drawn),inhibition,[1]; [16],-27.6% (inactive) and -32.6% (inactive)
same,inhibition,[1]; [17],1.22% and 8.36%
same,inhibition,[1]; [18],-33.3% and -6.15%
same,inhibition,[1]; [19],-27.1% and -21.6%
same,inhibition,[1]; [20],-42.5% and -64.3%
same,inhibition,[1]; [21],-23.7% and -0.57%
same,inhibition,"[2]; BGB combo, at 5 µM",-9.1% and -17.9%
same,inhibition,[2]; at 0.5 µM,-7.65% (inactive) and -14% (inactive)
same,inhibition,"[2]; cisplatin combo, at 5 µM",17.9% and -21%
same,inhibition,[2]; [22],-19% and -14.2%
same,inhibition,[2]; [23],5.61% and -17.4%
same,inhibition,"[2]; single agent, at 5 µM",5.14% and 4.37%
same,inhibition,"[3]; BGB IC20 combo, at 0.005 µM",-14.8% and 0.272%
same,inhibition,"[3]; BGB IC40 combo, at 0.005 µM",-10.2% and -12.9%
same,inhibition,"[3]; BGB IC40 combo, at 0.05 µM",-9.03% and -26.8%
same,inhibition,[3]; at 0.5 µM,-38.5% (inactive) and -18.4% (inactive)
same,inhibition,"[3]; cisplatin combo, at 0.05 µM",-12.1% and -31.4%
same,inhibition,"[3]; cisplatin combo, at 0.5 µM",-42.4% and -16.6%
same,inhibition,"[3]; cisplatin combo, at 5 µM",-27.4% and -22.6%
same,inhibition,[3]; [24],-18.7% and 2.31%
same,inhibition,[4]; at 0.5 µM,-6.57% (inactive) and -6.58% (inactive)
same,inhibition,[4]; [19],-2.79% and -15.2%
same,inhibition,[4]; [25],7.06% and -22.9%
same,inhibition,[4]; [26],-14.1% and 4.93%
same,inhibition,[5]; at 0.5 µM,-0.19% (inactive) and -22.1% (inactive)
same,inhibition,[5]; [27],1.21% and -18.4%
same,inhibition,[5]; [28],41% and -9.81%
same,inhibition,[5]; [29],-11.7% and -35.1%
same,inhibition,[5]; [30],-35% and -23.5%
same,inhibition,"[5]; single agent, at 5 µM",-14.9% and -5.13%
same,inhibition,[6]; at 0.5 µM,-34.4% (inactive) and -31.7% (inactive)
same,inhibition,[6]; [31],-39.7% and -27.2%
same,inhibition,[6]; [32],-14% and -62.4%
same,inhibition,[7]; at 0.5 µM,-9.94% (inactive) and -8.88% (inactive)
same,inhibition,[7]; [33],-6.42% and -16.2%
same,inhibition,[7]; [34],-14.7% and -5.25%
same,inhibition,[8]; at 0.5 µM,10.2% (inactive) and 12.2% (inactive)
same,inhibition,[8]; [35],-9.69% and -2.7%
same,inhibition,[8]; [36],-15.8% and -25.8%
same,inhibition,[9]; at 0.5 µM,-23.5% (inactive) and -6.81% (inactive)
same,inhibition,[9]; [25],-31.3% and -1.96%
same,inhibition,[9]; [26],-80.2% and 9.2%
same,inhibition,[10]; at 0.5 µM,-16.9% (inactive) and 1.2% (inactive)
same,inhibition,[10]; [37],-8.45% and 11.2%
same,inhibition,[10]; [38],-21.2% and 5.73%
same,inhibition,[10]; [39],-33.4% and -3.35%
same,inhibition,[10]; [40],-35% and -1.3%
same,inhibition,[11]; [41],0.446% and -9.8%
same,inhibition,[11]; at 0.5 µM,-0.18% (inactive) and -1.59% (inactive)
same,inhibition,[11]; [42],29.6% and 3.48%
same,inhibition,[12],-6.51% (inactive) and -21.5% (inactive)
same,inhibition,[12]; [43],-8.41% and -24.6%
same,inhibition,[12]; [44],-7.76% and -27.2%
same,inhibition,[13]; at 0.5 µM,-50.8% (inactive) and -0.72% (inactive)
same,inhibition,[13]; [45],-32.6% and -11.3%
same,inhibition,"[13]; cisplatin combination, at 5 µM",-30.3% and -7.6%
same,inhibition,[13]; [46],-7.72% and 14.6%
same,inhibition,"[13]; single agent, at 5 µM",-22.5% and -17.6%
same,inhibition,[14]; at 0.5 µM,-14.5% (inactive) and -23% (inactive)
same,inhibition,"[14]; cisplatin combo, at 5 µM",-29.9% and -45.9%
